Source: PubChem (National Center for Advancing Translational Sciences (NCATS))
Chronic BCR inh: inhibitors of chronic active B-cell receptor signaling | Potency, µM (top dose mostly 46.1 µM), for the others: at the top dose activity change, negative = inhibition, usual class: inhibitors | 0.05% of 340,000 active | ABC-DLBCL IkBa-CBG/CBR reporter, luminescence ratio, 4 h; active means well fitted inhibition curve with a large enough effect in the signal ratio, with a control signal flat, not every such curve was filed as active; inconclusive means small, poorly fitted or top-dose-only effect, or effect the other way, or a change in a side signal; the % refers to the signal ratio;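 further: potency means the concentration at half of the fitted maximal effect; plate controls were basal doxycycline-induced cells for no effect and cells given 10 µM MG132 for full effect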
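Concentration-response series (up to 46 uM) were applied to TMD8 dual-reporter cells for 4 h at 37C with doxycycline. Green/red ratio, after filter-overlap correction, defined %Activity; red signal alone was normalised to basal cells and zero luminescence.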
IL-1B inflam inh: inhibitors of inflammasome signaling (IL-1 beta secretion); THP-1 LPS/ATP IL-1B secretion, AlphaLISA, 16 h; hits give low values; activity change, % at 57.5 µM; 4.7% of 360,000 active; in the data active means activity change below about -50%; inconclusive means mostly about -30% to -49%; further: on the % scale 0 is the no-effect control and ±100 the full control effect
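Secreted IL-1B measured by AlphaLISA bead assay after 16 h compound exposure of THP-1 cells; compounds (final up to 57.5 uM) added 1 h before LPS (250 ng/mL) and ATP (1.25 mM) stimulation; lower signal means less secretion.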
MCF10A rereplic: inducers of DNA re-replication in MCF 10A breast cells; MCF 10A DNA re-replication, Hoechst nuclear intensity, 48 h; Potency, µM (doses to about 46.1 µM), for inactives: at the top dose activity, positive = re-replication, hits mostly activators; 2.9% of 350,000 active; further: potency means the concentration at half of the fitted maximal effect; % of control where 0% means no effect; nearly all actives have a fitted effect of over 50% in size
DT40 TDP1 no CPT: qHTS for Inhibitors of human tyrosyl-DNA phosphodiesterase 1 (TDP1): qHTS in cells in absence of CPT; DT40 Tdp1-/- hTDP1 cells, no CPT, ATP luminescence, 48 h; Potency, µM (doses to about 46.2 µM), without a hit: at the highest dose activity change, negative = growth inhibition, actives largely listed as inhibitors; 15% of 420,000 active; AID 686978, 2013; further: potency means the concentration at half of the fitted maximal effect; on the % scale 0 is the no-effect control and ±100 the full control effect; nearly all actives have a fitted effect of over 55% in size
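Compound effects on proliferation are scored in DT40 Tdp1-/-;hTDP1 cells in the absence of CPT. ATP levels (CellTiter-Glo luminescence) are recorded after a ≥48 hr, 37 °C incubation.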
DT40 TDP1 CPT: growth inhibition of DT40 Tdp1-/-;hTDP1 cells with camptothecin (screen for TDP1 inhibitors); 12% of 420,000 active; Potency, µM (top dose mostly 46.2 µM), for inactives: top-dose activity change, negative = growth inhibition, hits mostly inhibitors; AID 686979; chicken DT40 Tdp1-/-;hTDP1 cells + 20 nM CPT, ATP luminescence, 48 h; further: potency means the concentration at half of the fitted maximal effect; on the % scale 0 is the no-effect control and ±100 the full control effect; nearly all actives have a fitted effect of over 55% in size
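Chicken DT40 Tdp1-/- cells stably complemented with human TDP1 were seeded at 400 cells/well in medium containing 20 nM camptothecin, exposed to pin-transferred compounds, and grown at 37 °C for at least 48 hr. Viability was read as ATP luminescence.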
SW480 rereplic: induces DNA re-replication in SW480 colon adenocarcinoma cells; SW480 DNA re-replication, Hoechst DNA content imaging, 48 h; Potency, µM (doses to about 46.1 µM), without a hit: top-dose re-replication activation, usual class: activators; 1.8% of 340,000 active; AID 624297; further: potency means the concentration at half of the fitted maximal effect; % of control where 0% means no effect; nearly all actives have a fitted effect of over 55% in size
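Image-based read-out: total Hoechst fluorescence of nuclei (405 nm excitation, 500-530 nm emission), with hits raising the fraction of high-intensity nuclei. SW480 colon cells incubated 48 hr with compounds at 37 C.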
Active calls of the source: *; [ ] = another dose, or the depositor's remark. The list is not random: actives were taken first. Their share in the collection is about 19%. Unless noted, the call rests on the fitted dose curve; in most records, active means well fitted curve in the direction sought with a large enough effect; inconclusive means small, poorly fitted or top-dose-only effect, or another doubt; inactive means no such curve, though single readings can be large; an effect the other way counts as inactive or inconclusive.

`Cc1nc(-c2ccc(NC(=O)Cc3ccccc3)cc2)cs1` gave Chronic BCR inh 7%, IL-1B inflam inh 31, MCF10A rereplic -6%, DT40 TDP1 no CPT inconclusive, DT40 TDP1 CPT -2% and SW480 rereplic 2%.
For CCCC(NC(=O)C(C)Sc1nnnn1C1CC1)c1ccccc1 (centres undefined) the results were Chronic BCR inh 2%, IL-1B inflam inh -2, MCF10A rereplic -9%, DT40 TDP1 no CPT -27%, DT40 TDP1 CPT -6% and SW480 rereplic -2%.
Screening C=C(C)Cn1c(CN(C)Cc2ccccc2)nc2c1c(=O)n(C)c(=O)n2C returned Chronic BCR inh 0%, IL-1B inflam inh 0, MCF10A rereplic 0%, DT40 TDP1 no CPT 5.2µM*, DT40 TDP1 CPT 7.3µM* and SW480 rereplic -12%.
For CCc1ccc2c(c1)c(N=NC1=NC(=O)CS1)c(O)n2C the results were Chronic BCR inh 4%, IL-1B inflam inh -13, MCF10A rereplic inconclusive, DT40 TDP1 no CPT 16µM*, DT40 TDP1 CPT -28% and SW480 rereplic -16%.
`O=C(CSc1nc(=O)[nH]c2c1CCC2)NCc1ccc(Cl)cc1` gave Chronic BCR inh 4%, DT40 TDP1 no CPT -7% and DT40 TDP1 CPT 7%.
Screening Cc1ccc(-c2ccc([C@H]3[C@H]4C=CC[C@@H](C)[C@@H]4C(=O)N3Cc3ccccc3)c(F)c2)cc1 returned Chronic BCR inh 0%, IL-1B inflam inh 22, MCF10A rereplic inconclusive, DT40 TDP1 no CPT inconclusive, DT40 TDP1 CPT inconclusive and SW480 rereplic 21%[9.22 µM].
`C=CCSc1nnc(-c2cc3c(-c4ccccc4)nn(C)c3s2)n1C` gave Chronic BCR inh inconclusive, IL-1B inflam inh -62*, MCF10A rereplic 10%, DT40 TDP1 no CPT inconclusive, DT40 TDP1 CPT inconclusive and SW480 rereplic 4%.
For Cc1ccc(NC(=O)CSC(C)C(=O)OCc2cc(=O)oc3cc(O)ccc23)cc1 (centres undefined) the results were IL-1B inflam inh 10, DT40 TDP1 no CPT -27% and DT40 TDP1 CPT -11%.
Cc1nc(COC(=O)c2cc(O)c3ccccc3c2O)cs1 was read as Chronic BCR inh inconclusive, IL-1B inflam inh 0, MCF10A rereplic inconclusive, DT40 TDP1 no CPT inconclusive, DT40 TDP1 CPT inconclusive and SW480 rereplic 7.3µM*.
CCn1c(CC2C(=O)Nc3ccccc32)nc2ccccc2c1=O (centres undefined) was read as DT40 TDP1 no CPT inconclusive and DT40 TDP1 CPT -12%.
`C/C(=C/CCC(C)(O)C1CC[C@@]2(C)[C@@H]3CC=C4[C@@H](CC[C@H](O[C@H]5O[C@@H](CO)[C@H](O)[C@@H](O)[C@@H]5O)C4(C)C)[C@]3(C)C(=O)C[C@]12C)CO[C@@H]1O[C@H](CO)[C@@H](O)[C@H](O)[C@H]1O` (some centres undefined) gave Chronic BCR inh -5%, IL-1B inflam inh -1, MCF10A rereplic 0%, DT40 TDP1 no CPT 5%, DT40 TDP1 CPT 7% and SW480 rereplic -10%.
For O=C(Nc1ccc2nc3n(c(=O)c2c1)CCCCC3)c1c(F)ccc([N+](=O)[O-])c1F the results were Chronic BCR inh inconclusive, IL-1B inflam inh -102*, MCF10A rereplic inconclusive, DT40 TDP1 no CPT 2.3µM*, DT40 TDP1 CPT 2.6µM* and SW480 rereplic 1.3µM*.
For O=C(NCCSCc1c(F)cccc1Cl)Nc1ccccc1 the results were Chronic BCR inh -12%, IL-1B inflam inh -75*, MCF10A rereplic inconclusive, DT40 TDP1 no CPT inconclusive, DT40 TDP1 CPT -28% and SW480 rereplic 2%.
Screening COc1cccc(C(=O)Nc2ccc(Cl)c(C(F)(F)F)c2)c1 returned Chronic BCR inh inconclusive, IL-1B inflam inh inconclusive, MCF10A rereplic 10%, DT40 TDP1 no CPT inconclusive, DT40 TDP1 CPT inconclusive and SW480 rereplic 10%.
Screening CN(C)c1ccc(NC(=O)Nc2nnc([C@H]3C[C@H](O)[C@@H](CO)O3)s2)cc1 returned IL-1B inflam inh 21, DT40 TDP1 no CPT -3% and DT40 TDP1 CPT -3%.
For O=C(c1cnn(-c2nccc(-c3ccccc3F)n2)c1C1CC1)N1CCCCC1c1cccnc1 (centres undefined) the results were DT40 TDP1 no CPT 21µM* and DT40 TDP1 CPT 4%[9.04 µM].
